From publication PMC7862700, “An all-to-all approach to the identification of sequence-specific readers for epigenetic DNA modifications on cytosine” come the findings set out here.

Assay in all cases: DAPPL (digital affinity profiling via proximity ligation, sequencing); 10 mM Tris-HCl pH 7.5, 50 mM NaCl, 1 mM DTT, 4% glycerol, room temperature, 30 min; GST-TFs on glutathione beads, 16-mer random dsDNA library, 0.1% formaldehyde crosslink after washing; high values mean tight binding
One experiment has as its target T1, FEV (Homo sapiens, UniProt Q99581 1-238).
T1 sequence: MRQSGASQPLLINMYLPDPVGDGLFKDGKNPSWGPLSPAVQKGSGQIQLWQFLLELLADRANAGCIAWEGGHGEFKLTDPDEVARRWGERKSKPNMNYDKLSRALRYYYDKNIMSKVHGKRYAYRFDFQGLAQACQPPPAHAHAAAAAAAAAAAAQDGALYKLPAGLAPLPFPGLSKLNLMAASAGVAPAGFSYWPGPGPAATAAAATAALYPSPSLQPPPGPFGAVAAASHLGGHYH
Particulars: protein: recombinant; tags: N-terminal GST; dsDNA, one strand shown. The gist of the method: (§1)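 Binding signal is defined as a hexamer's read frequency for one factor over its frequency for the tag-only sample. To obtain reads, GST-fused human transcription factors were expressed in yeast, captured on glutathione beads, barcoded with DNA and pooled with that sample. Pools met 200 nmole of a 16-mer random double-stranded DNA library in Tris/NaCl/DTT/glycerol buffer for 30 min at room temperature before washing, 0.1% formaldehyde crosslinking, proximity ligation (BsaI/T4 ligase, 1 h, 37 °C), PCR and Illumina NextSeq500 sequencing.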

The target of the next experiment is ETV5 (Homo sapiens, UniProt P41161 1-510). Particulars: protein: recombinant; tags: N-terminal GST; dsDNA, one strand shown. The gist of the method: as §1
The next experiment addresses HSF1 (Homo sapiens, UniProt Q00613 1-529). Particulars: protein: recombinant; tags: N-terminal GST; chain copies: 3; dsDNA, one strand shown. The gist of the method: as §1
For a further experiment, the target named is T2, SPIC (Homo sapiens, UniProt Q8N5J4 1-248).
T2 sequence: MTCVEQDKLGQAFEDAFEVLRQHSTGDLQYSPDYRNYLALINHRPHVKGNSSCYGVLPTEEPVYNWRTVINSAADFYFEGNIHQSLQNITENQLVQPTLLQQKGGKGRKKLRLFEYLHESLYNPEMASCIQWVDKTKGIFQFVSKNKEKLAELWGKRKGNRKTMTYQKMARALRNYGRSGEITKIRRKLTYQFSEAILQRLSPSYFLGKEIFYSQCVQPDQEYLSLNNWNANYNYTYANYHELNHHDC
Particulars: protein: recombinant; tags: N-terminal GST; dsDNA, one strand shown. Summed up:
as §1

The target of another experiment is ELF4 (Homo sapiens, UniProt Q99607 1-663). The settings on record: protein: recombinant; tags: N-terminal GST; dsDNA, one strand shown. Summed up: as §1
The target in a further experiment is T3, ELK4 (Homo sapiens, UniProt P28324-2 1-405).
T3 sequence: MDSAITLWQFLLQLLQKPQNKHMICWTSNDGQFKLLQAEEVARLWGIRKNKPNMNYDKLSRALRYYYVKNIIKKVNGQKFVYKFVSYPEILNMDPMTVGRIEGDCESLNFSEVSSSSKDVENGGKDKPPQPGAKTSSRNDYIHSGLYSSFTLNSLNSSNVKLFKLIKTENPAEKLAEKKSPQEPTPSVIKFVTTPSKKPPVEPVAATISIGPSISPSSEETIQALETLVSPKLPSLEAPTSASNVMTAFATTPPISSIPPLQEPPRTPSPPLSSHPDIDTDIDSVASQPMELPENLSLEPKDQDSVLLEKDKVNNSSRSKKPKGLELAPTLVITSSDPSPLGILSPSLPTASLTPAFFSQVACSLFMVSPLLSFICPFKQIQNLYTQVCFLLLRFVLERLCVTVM
Particulars: protein: recombinant; tags: N-terminal GST; dsDNA, one strand shown. The gist of the method:
as §1

The target of another experiment is T4, ETV2 (Homo sapiens, UniProt O00321 1-342).
T4 sequence: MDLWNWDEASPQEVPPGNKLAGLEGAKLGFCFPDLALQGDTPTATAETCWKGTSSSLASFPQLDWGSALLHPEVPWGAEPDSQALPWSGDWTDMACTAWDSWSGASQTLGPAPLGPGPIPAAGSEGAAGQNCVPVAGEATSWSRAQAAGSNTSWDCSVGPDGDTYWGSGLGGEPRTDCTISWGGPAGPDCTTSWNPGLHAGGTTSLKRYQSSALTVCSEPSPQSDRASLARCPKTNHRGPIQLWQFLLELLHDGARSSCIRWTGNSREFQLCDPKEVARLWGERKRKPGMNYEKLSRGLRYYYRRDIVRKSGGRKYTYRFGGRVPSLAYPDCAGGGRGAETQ
Particulars: protein: recombinant; tags: N-terminal GST; dsDNA, one strand shown. The gist of the method: as §1

The target of a further experiment is T5, ELF3 (Homo sapiens, UniProt P78545 1-371).
T5 sequence: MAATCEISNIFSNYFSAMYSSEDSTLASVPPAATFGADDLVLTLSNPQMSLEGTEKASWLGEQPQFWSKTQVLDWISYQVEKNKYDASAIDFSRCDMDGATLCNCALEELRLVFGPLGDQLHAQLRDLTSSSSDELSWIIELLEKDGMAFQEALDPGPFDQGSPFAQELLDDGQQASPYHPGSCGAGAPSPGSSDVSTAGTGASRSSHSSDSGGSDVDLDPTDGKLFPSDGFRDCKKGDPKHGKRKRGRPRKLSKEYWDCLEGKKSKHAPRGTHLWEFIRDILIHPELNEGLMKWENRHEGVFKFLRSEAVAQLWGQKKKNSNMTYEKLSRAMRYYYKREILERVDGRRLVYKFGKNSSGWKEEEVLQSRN
The settings on record: protein: recombinant; tags: N-terminal GST; dsDNA, one strand shown. Summed up:
as §1

For another experiment, the target named is CRX (Homo sapiens, UniProt O43186 1-299). The settings on record: protein: recombinant; tags: N-terminal GST; dsDNA, one strand shown. Summed up: as §1
The next experiment addresses ETV1 (Homo sapiens, UniProt P50549 1-477). Particulars: protein: recombinant; tags: N-terminal GST; dsDNA, one strand shown. The gist of the method: as §1
The target in the next experiment is T6, ERF (Homo sapiens, UniProt P50548 1-548).
T6 sequence: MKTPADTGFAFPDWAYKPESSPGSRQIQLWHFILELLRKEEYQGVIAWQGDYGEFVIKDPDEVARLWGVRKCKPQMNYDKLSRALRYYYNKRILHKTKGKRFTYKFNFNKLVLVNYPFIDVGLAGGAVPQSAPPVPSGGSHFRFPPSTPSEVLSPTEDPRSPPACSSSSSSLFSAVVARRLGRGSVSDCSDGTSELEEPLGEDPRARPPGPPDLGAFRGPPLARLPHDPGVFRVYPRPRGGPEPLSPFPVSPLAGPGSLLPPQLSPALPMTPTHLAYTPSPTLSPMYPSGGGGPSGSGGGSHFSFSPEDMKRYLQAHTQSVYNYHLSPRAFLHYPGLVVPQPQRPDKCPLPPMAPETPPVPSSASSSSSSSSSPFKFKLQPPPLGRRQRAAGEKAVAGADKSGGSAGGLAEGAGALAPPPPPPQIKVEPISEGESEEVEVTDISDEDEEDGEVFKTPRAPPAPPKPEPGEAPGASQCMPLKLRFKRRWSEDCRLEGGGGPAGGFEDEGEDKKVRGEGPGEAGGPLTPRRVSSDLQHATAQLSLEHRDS
The settings on record: protein: recombinant; tags: N-terminal GST; dsDNA, one strand shown. Summed up:
as §1

The target in a further experiment is T7, ETV3L (Homo sapiens, UniProt Q6ZN32 1-361).
T7 sequence: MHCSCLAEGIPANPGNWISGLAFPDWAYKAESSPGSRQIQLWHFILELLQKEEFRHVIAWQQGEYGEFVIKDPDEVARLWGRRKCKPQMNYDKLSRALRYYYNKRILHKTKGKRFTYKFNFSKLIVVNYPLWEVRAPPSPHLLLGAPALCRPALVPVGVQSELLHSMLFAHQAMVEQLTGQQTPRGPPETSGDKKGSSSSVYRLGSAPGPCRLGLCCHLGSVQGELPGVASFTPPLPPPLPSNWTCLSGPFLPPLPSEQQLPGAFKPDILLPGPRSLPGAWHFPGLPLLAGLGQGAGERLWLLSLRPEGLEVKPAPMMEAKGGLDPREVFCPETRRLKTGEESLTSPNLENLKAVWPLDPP
The settings on record: protein: recombinant; tags: N-terminal GST; dsDNA, one strand shown. Summed up: as §1

For the next experiment, the target named is T8, ETS2 (Homo sapiens, UniProt P15036 1-469).
T8 sequence: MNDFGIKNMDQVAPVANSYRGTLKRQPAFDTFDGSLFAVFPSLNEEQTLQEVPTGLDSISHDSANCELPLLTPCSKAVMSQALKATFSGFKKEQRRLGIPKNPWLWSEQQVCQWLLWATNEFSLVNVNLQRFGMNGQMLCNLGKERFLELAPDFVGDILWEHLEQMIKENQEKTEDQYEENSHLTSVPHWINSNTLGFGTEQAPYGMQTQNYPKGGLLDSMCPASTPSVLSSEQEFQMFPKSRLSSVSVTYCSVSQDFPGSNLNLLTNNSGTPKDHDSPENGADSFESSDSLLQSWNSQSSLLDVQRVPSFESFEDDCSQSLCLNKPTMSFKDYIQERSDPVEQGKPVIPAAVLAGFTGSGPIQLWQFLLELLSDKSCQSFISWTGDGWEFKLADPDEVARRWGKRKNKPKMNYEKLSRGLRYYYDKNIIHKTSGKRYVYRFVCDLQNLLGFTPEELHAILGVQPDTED
The settings on record: protein: recombinant; tags: N-terminal GST; dsDNA, one strand shown. The gist of the method:
as §1

The next experiment deals with T9, SPDEF (Homo sapiens, UniProt O95238 1-335).
T9 sequence: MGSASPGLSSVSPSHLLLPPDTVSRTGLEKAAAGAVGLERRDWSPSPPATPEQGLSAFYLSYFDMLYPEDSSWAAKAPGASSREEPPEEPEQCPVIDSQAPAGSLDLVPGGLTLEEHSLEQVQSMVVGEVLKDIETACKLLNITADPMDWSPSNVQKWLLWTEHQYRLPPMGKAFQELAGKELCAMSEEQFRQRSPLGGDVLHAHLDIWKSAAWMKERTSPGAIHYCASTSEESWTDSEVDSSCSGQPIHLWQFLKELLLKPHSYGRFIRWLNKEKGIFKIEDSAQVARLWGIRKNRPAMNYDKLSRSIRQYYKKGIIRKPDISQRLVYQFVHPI
Particulars: protein: recombinant; tags: N-terminal GST; dsDNA, one strand shown. The gist of the method: as §1

The target of another experiment is T10, ETV7 (Homo sapiens, UniProt Q9Y603 1-341).
T10 sequence: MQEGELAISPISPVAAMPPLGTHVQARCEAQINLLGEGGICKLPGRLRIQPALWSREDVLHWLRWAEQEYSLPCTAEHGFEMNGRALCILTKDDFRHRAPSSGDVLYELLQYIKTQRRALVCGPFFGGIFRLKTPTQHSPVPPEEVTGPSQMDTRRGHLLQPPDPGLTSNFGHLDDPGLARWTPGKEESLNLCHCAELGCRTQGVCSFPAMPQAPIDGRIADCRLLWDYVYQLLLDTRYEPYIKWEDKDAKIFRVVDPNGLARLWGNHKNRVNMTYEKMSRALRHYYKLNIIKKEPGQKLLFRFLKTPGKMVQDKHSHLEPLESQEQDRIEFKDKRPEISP
The settings on record: protein: recombinant; tags: N-terminal GST; dsDNA, one strand shown. The gist of the method: as §1

The next experiment addresses T11, ELF5 (Homo sapiens, UniProt Q9UKW6-2 1-255).
T11 sequence: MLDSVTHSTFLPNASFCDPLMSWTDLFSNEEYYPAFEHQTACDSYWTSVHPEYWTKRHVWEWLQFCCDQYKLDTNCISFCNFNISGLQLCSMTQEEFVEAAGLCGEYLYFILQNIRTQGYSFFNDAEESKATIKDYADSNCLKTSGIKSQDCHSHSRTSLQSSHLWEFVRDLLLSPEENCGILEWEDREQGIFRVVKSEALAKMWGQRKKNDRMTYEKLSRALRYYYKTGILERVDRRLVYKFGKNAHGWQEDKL
Particulars: protein: recombinant; tags: N-terminal GST; dsDNA, one strand shown. The gist of the method: as §1

A further experiment concerns the target T12, ETV3 (Homo sapiens, UniProt P41162-2 1-143).
T12 sequence: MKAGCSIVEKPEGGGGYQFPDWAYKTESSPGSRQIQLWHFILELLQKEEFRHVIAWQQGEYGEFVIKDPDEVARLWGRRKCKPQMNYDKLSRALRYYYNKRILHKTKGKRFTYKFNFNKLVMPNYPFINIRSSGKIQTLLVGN
The settings on record: protein: recombinant; tags: N-terminal GST; dsDNA, one strand shown. The gist of the method: as §1

For a further experiment, the target named is ETV6 (Homo sapiens, UniProt P41212 1-452). Particulars: protein: recombinant; tags: N-terminal GST; dsDNA, one strand shown. Summed up: as §1
ETV6, sequence (P41212 whole entry): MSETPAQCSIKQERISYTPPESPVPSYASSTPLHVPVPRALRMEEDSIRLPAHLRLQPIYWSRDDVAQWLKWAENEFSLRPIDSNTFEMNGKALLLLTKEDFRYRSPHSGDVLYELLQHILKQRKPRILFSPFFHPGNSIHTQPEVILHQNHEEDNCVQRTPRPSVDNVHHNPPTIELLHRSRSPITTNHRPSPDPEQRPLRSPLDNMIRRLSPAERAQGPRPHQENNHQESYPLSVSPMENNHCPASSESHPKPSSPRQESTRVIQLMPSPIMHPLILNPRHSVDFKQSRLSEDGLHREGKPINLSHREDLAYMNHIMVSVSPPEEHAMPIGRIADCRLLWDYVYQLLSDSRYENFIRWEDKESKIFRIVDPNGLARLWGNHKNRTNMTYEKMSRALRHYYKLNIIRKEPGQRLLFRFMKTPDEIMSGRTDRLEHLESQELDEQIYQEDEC

ETV1, sequence (P50549 whole entry): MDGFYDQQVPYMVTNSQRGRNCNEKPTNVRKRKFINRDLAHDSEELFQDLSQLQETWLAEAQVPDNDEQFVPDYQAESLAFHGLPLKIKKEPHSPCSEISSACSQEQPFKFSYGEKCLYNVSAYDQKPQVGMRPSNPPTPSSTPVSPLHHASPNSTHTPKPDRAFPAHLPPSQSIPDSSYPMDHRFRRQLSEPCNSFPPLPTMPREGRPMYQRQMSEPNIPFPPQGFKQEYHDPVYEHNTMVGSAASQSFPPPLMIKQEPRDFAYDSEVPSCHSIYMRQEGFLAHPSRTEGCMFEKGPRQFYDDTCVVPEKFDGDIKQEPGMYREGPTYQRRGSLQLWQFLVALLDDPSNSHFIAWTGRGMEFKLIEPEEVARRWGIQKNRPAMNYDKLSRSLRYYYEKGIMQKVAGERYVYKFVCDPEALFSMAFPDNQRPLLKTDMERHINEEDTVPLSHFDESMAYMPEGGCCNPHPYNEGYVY
CRX, sequence (O43186 whole entry): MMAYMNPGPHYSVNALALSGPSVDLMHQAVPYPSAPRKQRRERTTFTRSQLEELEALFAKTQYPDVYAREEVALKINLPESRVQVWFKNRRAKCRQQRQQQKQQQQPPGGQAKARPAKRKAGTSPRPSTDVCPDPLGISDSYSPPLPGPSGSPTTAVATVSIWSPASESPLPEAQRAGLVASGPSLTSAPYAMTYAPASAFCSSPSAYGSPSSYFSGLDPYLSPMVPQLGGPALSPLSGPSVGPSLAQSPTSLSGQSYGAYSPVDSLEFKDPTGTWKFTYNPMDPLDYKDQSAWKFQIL
ELF4, sequence (Q99607 whole entry): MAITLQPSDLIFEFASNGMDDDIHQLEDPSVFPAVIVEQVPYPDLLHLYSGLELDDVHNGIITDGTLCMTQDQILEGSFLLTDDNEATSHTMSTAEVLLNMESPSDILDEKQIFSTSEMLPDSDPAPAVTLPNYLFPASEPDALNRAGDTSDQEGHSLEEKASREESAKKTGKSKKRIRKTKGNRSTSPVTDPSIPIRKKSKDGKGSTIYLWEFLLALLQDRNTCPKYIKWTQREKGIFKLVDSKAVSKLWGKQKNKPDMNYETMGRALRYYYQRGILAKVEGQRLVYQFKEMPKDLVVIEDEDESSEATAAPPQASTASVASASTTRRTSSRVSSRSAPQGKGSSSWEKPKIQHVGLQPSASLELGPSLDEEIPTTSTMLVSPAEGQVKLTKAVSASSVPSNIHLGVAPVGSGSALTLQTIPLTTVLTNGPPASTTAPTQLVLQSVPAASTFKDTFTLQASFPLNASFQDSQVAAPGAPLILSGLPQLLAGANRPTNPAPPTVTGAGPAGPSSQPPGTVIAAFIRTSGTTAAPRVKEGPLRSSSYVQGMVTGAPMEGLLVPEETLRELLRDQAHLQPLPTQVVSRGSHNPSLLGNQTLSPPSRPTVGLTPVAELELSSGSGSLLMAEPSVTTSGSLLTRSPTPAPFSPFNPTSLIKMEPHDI
HSF1, sequence (Q00613 whole entry): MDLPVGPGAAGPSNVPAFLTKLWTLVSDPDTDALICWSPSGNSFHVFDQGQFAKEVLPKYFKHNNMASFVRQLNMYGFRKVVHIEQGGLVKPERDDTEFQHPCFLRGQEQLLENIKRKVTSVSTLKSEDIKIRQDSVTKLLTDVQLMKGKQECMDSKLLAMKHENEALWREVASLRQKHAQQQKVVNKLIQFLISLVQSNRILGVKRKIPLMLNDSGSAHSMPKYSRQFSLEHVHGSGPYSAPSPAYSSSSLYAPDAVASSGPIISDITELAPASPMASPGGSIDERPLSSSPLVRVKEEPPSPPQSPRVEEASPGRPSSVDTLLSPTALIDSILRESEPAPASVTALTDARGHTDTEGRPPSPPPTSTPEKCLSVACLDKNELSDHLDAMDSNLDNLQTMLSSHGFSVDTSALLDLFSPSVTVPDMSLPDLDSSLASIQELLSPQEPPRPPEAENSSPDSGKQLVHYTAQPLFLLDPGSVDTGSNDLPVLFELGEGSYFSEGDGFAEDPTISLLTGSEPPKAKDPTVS
ETV5, sequence (P41161 whole entry): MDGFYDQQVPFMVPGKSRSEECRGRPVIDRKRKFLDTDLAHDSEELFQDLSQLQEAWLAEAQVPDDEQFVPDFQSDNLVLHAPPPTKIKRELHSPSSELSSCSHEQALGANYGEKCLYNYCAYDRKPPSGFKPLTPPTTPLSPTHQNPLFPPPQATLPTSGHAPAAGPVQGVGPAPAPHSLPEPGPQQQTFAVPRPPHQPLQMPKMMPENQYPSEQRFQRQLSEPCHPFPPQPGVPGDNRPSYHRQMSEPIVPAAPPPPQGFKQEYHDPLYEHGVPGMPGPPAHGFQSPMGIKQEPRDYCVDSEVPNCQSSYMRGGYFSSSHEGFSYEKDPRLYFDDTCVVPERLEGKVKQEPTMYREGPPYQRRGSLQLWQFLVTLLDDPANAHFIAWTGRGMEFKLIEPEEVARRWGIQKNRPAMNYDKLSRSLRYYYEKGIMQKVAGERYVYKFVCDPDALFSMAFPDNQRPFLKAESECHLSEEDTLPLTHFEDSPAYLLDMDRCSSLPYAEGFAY

Take TTGCGA: the binding signal with FEV is 1.08 fold enrichment (6-mer frequency, TF over GST control); with ETV5, 1.15 fold enrichment (6-mer frequency, TF over GST control); with HSF1, 1.24 fold enrichment (6-mer frequency, TF over GST control); with SPIC, 1.35 fold enrichment (6-mer frequency, TF over GST control); with ELF4, 1.14 fold enrichment (6-mer frequency, TF over GST control); with ELK4 it was 1.11 fold enrichment (6-mer frequency, TF over GST control). Also, the binding signal is 1.1 fold enrichment (6-mer frequency, TF over GST control) with ETV2; 1.16 fold enrichment (6-mer frequency, TF over GST control) with ELF3; 1.15 fold enrichment (6-mer frequency, TF over GST control) with CRX; 1.15 fold enrichment (6-mer frequency, TF over GST control) with ETV1; 1.29 fold enrichment (6-mer frequency, TF over GST control) in the experiment with ERF; 1.14 fold enrichment (6-mer frequency, TF over GST control) in the experiment with ETV3L. For the same sequence, the binding signal with ETS2 was 1.14 fold enrichment (6-mer frequency, TF over GST control); with SPDEF it was 1.11 fold enrichment (6-mer frequency, TF over GST control); with ETV7, 1.14 fold enrichment (6-mer frequency, TF over GST control); in the experiment with ELF5, 1.12 fold enrichment (6-mer frequency, TF over GST control); with ETV3, 1.08 fold enrichment (6-mer frequency, TF over GST control); with ETV6, 1.11 fold enrichment (6-mer frequency, TF over GST control).
